Residue numbers refer to the chain shown, from its start.

Holding throughout (experiment): yeast three-hybrid, YBZ-1, SC-Leu-His + 0.5 mM 3-AT, 4 days
Conditions in all cases: tags: N-Gal4 AD-HA kept; label: inside an RPR1-promoter hybrid RNA with tandem MS2 sites; ssRNA

One assay deals with PUM1 PUF domain R2-LFL (Homo sapiens, UniProt Q14671 828-1176, N899L;Y900F;Q903L). In a few lines:
(§1)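 Repeat regions from input (SC-Leu) and selection (SC-Leu-His + 0.5 mM 3-AT) plates were PCR-amplified and Illumina-sequenced after four days of growth. The cells were strain YBZ-1 with a LexA–MS2 coat fusion and a HIS3 reporter, co-expressing Pumilio-1 PUF domain libraries and matching RNA elements from a centromeric plasmid. The interaction score is the log change in variant frequency from input to selection, taken in log2 with a pseudocount of 1 for absent variants.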

Another assay concerns the target T1, PUM1 PUF domain R6-MWR (Homo sapiens, UniProt Q14671 828-1176, N1043M;Y1044W;Q1047R).
T1 sequence: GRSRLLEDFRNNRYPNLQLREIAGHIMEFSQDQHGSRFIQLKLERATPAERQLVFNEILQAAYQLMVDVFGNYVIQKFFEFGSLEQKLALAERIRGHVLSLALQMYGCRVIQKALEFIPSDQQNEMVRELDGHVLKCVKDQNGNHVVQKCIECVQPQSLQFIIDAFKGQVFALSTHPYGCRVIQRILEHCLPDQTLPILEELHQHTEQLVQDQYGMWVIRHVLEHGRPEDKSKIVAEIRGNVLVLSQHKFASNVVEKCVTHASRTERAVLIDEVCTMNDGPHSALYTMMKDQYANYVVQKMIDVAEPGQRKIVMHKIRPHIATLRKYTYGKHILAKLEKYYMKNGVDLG
An outline of the steps: as §1

The next assay concerns the target PUM1 PUF domain R5-KFC (Homo sapiens, UniProt Q14671 828-1176, C1007K;R1008F;Q1011C). In a few lines: as §1
The target of the next assay is PUM1 PUF domain R5-RRE (Homo sapiens, UniProt Q14671 828-1176, C1007R;Q1011E). An outline of the steps: as §1
For the next assay, the target named is PUM1 PUF domain R5-KFW (Homo sapiens, UniProt Q14671 828-1176, C1007K;R1008F;Q1011W). In a few lines: as §1
The target of a further assay is PUM1 PUF domain R5-GTR (Homo sapiens, UniProt Q14671 828-1176, C1007G;R1008T;Q1011R). In a few lines:
as §1

The target of another assay is PUM1 PUF domain R5-SKN (Homo sapiens, UniProt Q14671 828-1176, C1007S;R1008K;Q1011N). In a few lines: as §1
The target in another assay is PUM1 PUF domain R8-RYV (Homo sapiens, UniProt Q14671 828-1176, N1122R;Q1126V). In a few lines: as §1
A further assay has as its target PUM1 PUF domain R8-PYY (Homo sapiens, UniProt Q14671 828-1176, N1122P;Q1126Y). In a few lines:
as §1

In the next assay the target is T2, PUM1 PUF domain R6-TWQ (Homo sapiens, UniProt Q14671 828-1176, N1043T;Y1044W).
T2 sequence: T1 sequence with M216T, R220Q
In a few lines:
as §1

In a further assay the target is T3, PUM1 PUF domain R6-VFH (Homo sapiens, UniProt Q14671 828-1176, N1043V;Y1044F;Q1047H).
T3 sequence: T1 sequence with M216V, W217F, R220H
In a few lines:
as §1

A further assay deals with T4, PUM1 PUF domain R6-LWE (Homo sapiens, UniProt Q14671 828-1176, N1043L;Y1044W;Q1047E).
T4 sequence: T1 sequence with M216L, R220E
In a few lines:
as §1

A further assay addresses PUM1 PUF domain R3-DWE (Homo sapiens, UniProt Q14671 828-1176, C935D;R936W;Q939E). An outline of the steps: as §1
The target of another assay is PUM1 PUF domain R3-FFG (Homo sapiens, UniProt Q14671 828-1176, C935F;R936F;Q939G). An outline of the steps:
as §1

The target of a further assay is PUM1 PUF domain R3-LWV (Homo sapiens, UniProt Q14671 828-1176, C935L;R936W;Q939V). In a few lines:
as §1

Another assay concerns the target T5, PUM1 PUF domain R6-FWT (Homo sapiens, UniProt Q14671 828-1176, N1043F;Y1044W;Q1047T).
T5 sequence: T1 sequence with M216F, R220T
In a few lines: as §1

A further assay deals with PUM1 PUF domain R4-EHI (Homo sapiens, UniProt Q14671 828-1176, N971E;Q975I). In a few lines: as §1

Sequence of PUM1 PUF domain R5-RRE (Q14671 828-1176 C1007R/Q1011E): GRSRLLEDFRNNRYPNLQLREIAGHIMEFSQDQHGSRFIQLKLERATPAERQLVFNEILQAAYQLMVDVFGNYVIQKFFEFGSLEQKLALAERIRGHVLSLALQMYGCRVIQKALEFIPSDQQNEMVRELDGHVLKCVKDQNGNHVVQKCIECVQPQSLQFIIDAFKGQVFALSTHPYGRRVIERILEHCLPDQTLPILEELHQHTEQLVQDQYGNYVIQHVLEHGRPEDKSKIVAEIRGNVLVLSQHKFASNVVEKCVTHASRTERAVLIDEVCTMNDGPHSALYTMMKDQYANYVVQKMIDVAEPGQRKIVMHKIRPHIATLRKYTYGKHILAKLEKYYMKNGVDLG

In the case of “GGCUAGAACUAGUGGAUCCCCCGGCGCCCGGCGGCUCGAGCCCGGGUAAGUGUAAAAAGUCUGCAUGCCGCCGGGCGCCAUGCCUGCAGGUCGACUCUAGAAAACAUG”, the binding signal in the assay with PUM1 PUF domain R2-LFL is 5.51 log2 enrichment (interaction score).

Turning to “GGCUAGAACUAGUGGAUCCCCCGGCGCCCGGCGGCUCGAGCCCGGGUAAGUGCAAAUAGUCUGCAUGCCGCCGGGCGCCAUGCCUGCAGGUCGACUCUAGAAAACAUG”, the binding signal with PUM1 PUF domain R6-MWR was 2.97 log2 enrichment (interaction score).

For the sequence “GGCUAGAACUAGUGGAUCCCCCGGCGCCCGGCGGCUCGAGCCCGGGUAAGUGUCAAUAGUCUGCAUGCCGCCGGGCGCCAUGCCUGCAGGUCGACUCUAGAAAACAUG”, the binding signal with PUM1 PUF domain R5-KFC was 3.89 log2 enrichment (interaction score); in the assay with PUM1 PUF domain R5-RRE, 4.96 log2 enrichment (interaction score); with PUM1 PUF domain R5-KFW, 4.73 log2 enrichment (interaction score); with PUM1 PUF domain R5-GTR, 4.92 log2 enrichment (interaction score); with PUM1 PUF domain R5-SKN it was 1.73 log2 enrichment (interaction score).

In the case of “GGCUAGAACUAGUGGAUCCCCCGGCGCCCGGCGGCUCGAGCCCGGGUAAGUGUGAAUAGUCUGCAUGCCGCCGGGCGCCAUGCCUGCAGGUCGACUCUAGAAAACAUG”, the binding signal in the assay with PUM1 PUF domain R5-RRE was 2.27 log2 enrichment (interaction score).

As to “GGCUAGAACUAGUGGAUCCCCCGGCGCCCGGCGGCUCGAGCCCGGGUAAGCGUAAAUAGUCUGCAUGCCGCCGGGCGCCAUGCCUGCAGGUCGACUCUAGAAAACAUG”, the results for the binding signal in the assay with PUM1 PUF domain R8-RYV and with PUM1 PUF domain R8-PYY were 6.01 log2 enrichment (interaction score) and 3.73 log2 enrichment (interaction score), respectively.

Consider “GGCUAGAACUAGUGGAUCCCCCGGCGCCCGGCGGCUCGAGCCCGGGUAAGUGAAAAUAGUCUGCAUGCCGCCGGGCGCCAUGCCUGCAGGUCGACUCUAGAAAACAUG”, for which the binding signal with PUM1 PUF domain R6-MWR was 3.34 log2 enrichment (interaction score); with PUM1 PUF domain R6-TWQ, 2.43 log2 enrichment (interaction score); with PUM1 PUF domain R6-VFH it was 3.39 log2 enrichment (interaction score); with PUM1 PUF domain R6-LWE, 3.79 log2 enrichment (interaction score).

For the sequence “GGCUAGAACUAGUGGAUCCCCCGGCGCCCGGCGGCUCGAGCCCGGGUAAGUGUAAAUAGUCUGCAUGCCGCCGGGCGCCAUGCCUGCAGGUCGACUCUAGAAAACAUG”, the binding signal is 5.41 log2 enrichment (interaction score) with PUM1 PUF domain R5-KFC; 7.74 log2 enrichment (interaction score) with PUM1 PUF domain R6-MWR; 2.3 log2 enrichment (interaction score) with PUM1 PUF domain R3-DWE; 1.27 log2 enrichment (interaction score) in the assay with PUM1 PUF domain R5-RRE; 3.83 log2 enrichment (interaction score) in the assay with PUM1 PUF domain R5-KFW; 3.38 log2 enrichment (interaction score) with PUM1 PUF domain R3-FFG. Besides, the binding signal with PUM1 PUF domain R3-LWV was 3.07 log2 enrichment (interaction score); in the assay with PUM1 PUF domain R6-FWT, 4.41 log2 enrichment (interaction score); with PUM1 PUF domain R8-RYV it was 4.92 log2 enrichment (interaction score); with PUM1 PUF domain R4-EHI, 3.46 log2 enrichment (interaction score); with PUM1 PUF domain R8-PYY, 2.84 log2 enrichment (interaction score).
